Only some compounds are listed: those with a hit (about 3.6% of all), similar ones and a draw of the others.
Pf apPOL inh – Pf-apPOL DNA polymerase inhibition; Recombinant Pf-apPOL, molecular beacon fluorescence, 1.5 h; inhibition, % at 10 µM; actives 0.25% (n = 210,000)
mHTT CaM bind – inhibitors of human mutant huntingtin-calmodulin interaction. AlphaScreen His-mHTT/GST-CaM binding, luminescence. inhibition, % at 15 µM. actives 3.6% (n = 190,000);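 further: 0% = both proteins with DMSO and 100% = one protein alone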
Target sequence (P42858 whole entry, looked up, stated change not applied): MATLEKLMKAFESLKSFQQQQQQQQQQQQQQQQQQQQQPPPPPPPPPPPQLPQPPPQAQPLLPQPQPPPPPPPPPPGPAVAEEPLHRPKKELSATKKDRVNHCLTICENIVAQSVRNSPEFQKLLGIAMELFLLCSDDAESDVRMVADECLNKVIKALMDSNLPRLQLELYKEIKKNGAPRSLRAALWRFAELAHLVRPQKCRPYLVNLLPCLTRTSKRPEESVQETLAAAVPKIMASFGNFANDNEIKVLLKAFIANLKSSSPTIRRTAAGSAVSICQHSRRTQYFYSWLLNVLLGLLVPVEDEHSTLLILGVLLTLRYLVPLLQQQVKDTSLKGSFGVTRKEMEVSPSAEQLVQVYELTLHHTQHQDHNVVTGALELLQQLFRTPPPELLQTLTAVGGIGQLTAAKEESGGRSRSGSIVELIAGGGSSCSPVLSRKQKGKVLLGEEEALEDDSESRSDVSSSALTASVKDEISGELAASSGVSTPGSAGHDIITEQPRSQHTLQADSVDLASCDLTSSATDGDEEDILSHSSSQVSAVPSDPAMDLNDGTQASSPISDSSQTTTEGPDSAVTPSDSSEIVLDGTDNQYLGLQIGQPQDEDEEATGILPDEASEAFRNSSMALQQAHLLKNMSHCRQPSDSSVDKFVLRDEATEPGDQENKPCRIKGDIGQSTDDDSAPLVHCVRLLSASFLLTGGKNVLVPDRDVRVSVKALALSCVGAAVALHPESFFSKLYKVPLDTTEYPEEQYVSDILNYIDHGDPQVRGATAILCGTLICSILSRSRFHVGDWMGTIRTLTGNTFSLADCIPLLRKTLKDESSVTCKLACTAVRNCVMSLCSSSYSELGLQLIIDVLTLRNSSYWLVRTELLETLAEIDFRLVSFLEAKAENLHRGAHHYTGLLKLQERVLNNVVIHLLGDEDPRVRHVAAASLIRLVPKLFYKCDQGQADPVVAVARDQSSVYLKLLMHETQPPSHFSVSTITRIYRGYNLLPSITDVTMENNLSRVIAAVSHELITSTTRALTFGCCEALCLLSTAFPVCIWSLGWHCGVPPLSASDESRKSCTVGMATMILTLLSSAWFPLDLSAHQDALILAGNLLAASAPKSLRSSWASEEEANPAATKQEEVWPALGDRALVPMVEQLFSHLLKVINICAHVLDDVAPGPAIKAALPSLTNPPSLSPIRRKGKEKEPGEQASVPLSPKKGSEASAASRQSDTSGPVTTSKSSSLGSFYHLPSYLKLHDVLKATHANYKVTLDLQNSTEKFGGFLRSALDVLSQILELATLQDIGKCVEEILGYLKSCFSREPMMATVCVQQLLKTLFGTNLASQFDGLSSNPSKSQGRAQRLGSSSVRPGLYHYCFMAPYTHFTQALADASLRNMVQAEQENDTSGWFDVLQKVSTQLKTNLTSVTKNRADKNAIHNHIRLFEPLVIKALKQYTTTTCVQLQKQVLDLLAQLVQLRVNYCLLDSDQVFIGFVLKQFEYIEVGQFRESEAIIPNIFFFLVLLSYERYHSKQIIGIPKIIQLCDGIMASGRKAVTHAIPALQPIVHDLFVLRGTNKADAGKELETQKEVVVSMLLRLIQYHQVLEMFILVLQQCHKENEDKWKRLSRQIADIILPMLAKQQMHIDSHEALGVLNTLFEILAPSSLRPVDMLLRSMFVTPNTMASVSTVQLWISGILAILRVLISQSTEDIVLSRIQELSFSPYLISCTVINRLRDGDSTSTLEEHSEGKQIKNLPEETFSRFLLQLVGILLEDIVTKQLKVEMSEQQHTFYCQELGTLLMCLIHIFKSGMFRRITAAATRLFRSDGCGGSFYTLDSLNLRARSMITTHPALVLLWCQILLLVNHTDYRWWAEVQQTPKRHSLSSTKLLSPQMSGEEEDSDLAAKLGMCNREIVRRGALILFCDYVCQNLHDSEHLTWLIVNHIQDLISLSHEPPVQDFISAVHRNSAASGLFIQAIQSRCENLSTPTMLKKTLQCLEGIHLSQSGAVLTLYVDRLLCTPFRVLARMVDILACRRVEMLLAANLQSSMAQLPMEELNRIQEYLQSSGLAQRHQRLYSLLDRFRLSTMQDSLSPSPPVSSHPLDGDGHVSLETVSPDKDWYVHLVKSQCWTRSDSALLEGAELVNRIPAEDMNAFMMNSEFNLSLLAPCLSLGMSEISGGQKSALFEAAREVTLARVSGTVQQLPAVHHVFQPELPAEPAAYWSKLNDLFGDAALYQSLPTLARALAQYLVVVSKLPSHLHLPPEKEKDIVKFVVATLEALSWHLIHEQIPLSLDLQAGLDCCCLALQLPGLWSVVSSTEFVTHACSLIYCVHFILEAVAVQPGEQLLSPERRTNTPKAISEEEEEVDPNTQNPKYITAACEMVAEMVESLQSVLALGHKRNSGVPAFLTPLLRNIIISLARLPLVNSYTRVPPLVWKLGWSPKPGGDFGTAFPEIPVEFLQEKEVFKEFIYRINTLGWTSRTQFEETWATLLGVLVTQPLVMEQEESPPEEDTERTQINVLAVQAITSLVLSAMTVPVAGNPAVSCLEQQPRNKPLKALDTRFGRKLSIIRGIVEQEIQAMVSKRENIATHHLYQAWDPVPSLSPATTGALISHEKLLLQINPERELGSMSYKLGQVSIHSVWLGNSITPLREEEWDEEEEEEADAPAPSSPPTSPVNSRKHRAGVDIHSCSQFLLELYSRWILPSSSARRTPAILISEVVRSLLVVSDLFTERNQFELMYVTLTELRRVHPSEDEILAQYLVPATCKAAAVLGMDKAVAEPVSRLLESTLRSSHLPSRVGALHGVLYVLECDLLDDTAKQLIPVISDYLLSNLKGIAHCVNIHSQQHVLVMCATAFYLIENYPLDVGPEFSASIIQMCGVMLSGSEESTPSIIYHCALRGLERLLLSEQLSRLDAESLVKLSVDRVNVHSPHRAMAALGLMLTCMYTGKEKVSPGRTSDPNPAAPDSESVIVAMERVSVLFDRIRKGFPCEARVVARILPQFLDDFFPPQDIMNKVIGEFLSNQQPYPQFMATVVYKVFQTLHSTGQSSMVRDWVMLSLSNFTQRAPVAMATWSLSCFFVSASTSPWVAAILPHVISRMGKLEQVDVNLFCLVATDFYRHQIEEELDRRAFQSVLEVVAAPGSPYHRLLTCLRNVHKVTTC
Starred values were filed as active, the others as inactive; i = inactive; . = no result given. No stated cut-off is given here; in the data, active means inhibition above about 50%; inactive means the rest.

SMILES | Pf apPOL inh | mHTT CaM bind
O=C(NCc1ccccc1)c1cc(N2C(=O)C=CC2=O)ccc1Cl | -2 | 31
COc1ccc(Oc2ccc(N)cc2)cc1 | -5 | 22
CN(C)c1ccc(CNC(=O)CCC(=O)N2CCCn3nc(-c4cccn4C)cc32)cc1 | -1 | 74*
CCOc1ccc(C=C2Oc3cc(OCC(=O)OC(C)(C)C)ccc3C2=O)cc1 | -1 | -16
COCCn1cc2c3c(cccc31)CN(C(=O)Cc1ccc(OC)cc1)CC2 | -5 | 29
C=CCc1cccc(C2Nc3ccccc3C(=O)N2O)c1O (stereo not given) | 57* | 28
Cc1nc2c(C(=O)NCc3ccccc3Cl)c[nH]n2c(=O)c1Cl | -13 | 13
CC1CC(Nc2ccccc2)c2ccccc2N1 (stereo not given) | -2 | 19
CCOC(CCNC(=O)c1cc(-c2ccc(Br)s2)nc2ccccc12)OCC | -2 | -11
CS(=O)(=O)Nc1cccc(NC(=O)C(c2ccccc2)n2cccc2)c1 (stereo not given) | 6 | 10
Cc1ccc(C2=N/C(=C\C(Cl)=C\c3ccccc3)C(=O)O2)cc1 | -2 | 1
O=C1C(Nc2cccc(I)c2)=C(N2CCCC2)C(=O)c2ccccc21 | 27 | 99*
O=C1Nc2ccc(Br)cc2/C1=C/c1ccc(O)cc1 | -29 | 100*
Cc1cccc(C(=O)N2CCC(=O)N([C@H](COCc3cccc(C(F)(F)F)c3)Cc3ccccc3)CC2)c1 | -7 | 99*
CSc1ccc(C2C(C#N)=C(N)Oc3cc(N(C)C)ccc32)cc1 (stereo not given) | -4 | 42
O=C(Nc1nc2c(F)cccc2s1)c1ccc([N+](=O)[O-])o1 | 3 | 4
O=C(CC1CCC1)Nc1ccc(I)cc1 | -7 | -14
CCC(C)c1c(O)nc(SCC(=O)Nc2ccc(Cl)cc2)[nH]c1=O (stereo not given) | 0 | -5
COc1ccc(NC(=O)c2c(Cl)cc(Cl)nc2Cl)cc1 | -1 | -8
CC1CCCC(Nc2ccc(N3C(=O)CCC3=O)cc2[N+](=O)[O-])C1C (stereo not given) | -16 | 42
CC(C)C(=O)Oc1coc(CSc2nnc(NC(=O)c3cccs3)s2)cc1=O | 74* | 82*
CCSC1=NSC2=NC(=O)/C(=C\c3ccc(C)cc3)C(=N)N12 | -9 | 0
CC(C)(C)c1cc(CN2CCC(O)CC2)cc(C(C)(C)C)c1O | 14 | -4
O=C(NCc1cccc(C(F)(F)F)c1)C1CCN(c2cncnc2N2CCCC2)CC1 | 3 | 63*
CCOc1ccc(Nc2nc(-c3ccc(OC)c(F)c3)cs2)cc1 | -4 | 32
SMILES | Pf apPOL inh | mHTT CaM bind
O=C(c1ccc(Cl)cc1)N1N=C(c2ccc([N+](=O)[O-])cc2)CC1(O)C(F)(F)F (stereo not given) | -1 | 51*
CCOc1ccc(C2=C/C(=C/c3ccc(C)c(OC)c3)C(=O)O2)cc1 | 3 | -14
CCOC(=O)C1CCCN(C(=O)c2csc3nc(-c4ccc(F)cc4)cn23)C1 (stereo not given) | -8 | -1
COc1ccc(O)c(C2=Nc3ccccc3N=C(c3cccc([N+](=O)[O-])c3)C2)c1 | -2 | 57*
CC1=C(C)CC(C(=O)Nc2ccc(I)cc2)C(C(=O)O)C1 (stereo not given) | -16 | -5
COc1cccc(OCC(=O)c2ccc(O)c(CN(C)C)c2O)c1 | -2 | 18
COc1ccc(CNC(=O)C2CN(S(=O)(=O)c3cccnc3)CC23CCCCC3)cc1 (stereo not given) | -3 | 3
Brc1ccccc1CN1CCC(N2CCN(c3ccccc3)CC2)CC1 | -8 | 20
CCNc1nc(OC)nc(Oc2ccc(/C=N/O)cc2)n1 | 3 | i
O=c1[nH]c2ccc(Br)cc2c(=O)n1C1CCCCC1 | -3 | 52*
COc1cccc(C(=O)N2CCc3c(c(COCc4ccc(Cl)cc4)nn3C)C2)c1 | -1 | 26
CC(C)c1nnc(NS(=O)(=O)c2ccc(Br)cc2)s1 | 3 | 0
Cn1c(N2CCC(C(=O)N3CCC(Cc4ccccc4)CC3)CC2)cc(=O)n(C)c1=O | -2 | 75*
Oc1ccccc1C=Nc1ccc(N2CCOCC2)cc1 | 3 | .
COC(=O)c1ccc(C(=O)N(CCn2cccn2)c2nc3c(C)cc(C)cc3s2)cc1 | -4 | 100*
Cc1ccc(NC(=O)c2c(-c3c(Cl)cccc3Cl)noc2C)c([N+](=O)[O-])c1 | 6 | 19
CCN1CCn2cc(C(=O)N3CCN(c4ccc(Cl)cc4)CC3)nc2C1 | -6 | 44
COc1ccc(/C=C/c2nc(N)nc(-c3ccccc3O)n2)cc1 | -5 | 32
Cc1ccc(C)c(CNc2ccc3[nH]ncc3c2)c1 | 0 | 75*
C[C@H]1C(c2cccc(Cl)c2)=NN(c2ccccc2)[C@@H]1CO | -3 | -84
COCCn1cc2c3c(cccc31)CN(C(=O)c1ccc(F)c(F)c1)CC2 | -2 | 61*
O=C(C1CCCO1)N1CCC(c2cc(-c3ccc(F)cc3)n[nH]2)CC1 (stereo not given) | -4 | 0
Cc1ccc(-c2ccc(C=O)o2)c(Br)c1 | -7 | -8
O=C(Nc1cccc2ncccc12)C(c1ccccc1)n1cccc1 (stereo not given) | 26 | 78*
Cc1ccc(C2=NN3C(C2)c2ccccc2OC32CCCCC2)o1 (stereo not given) | -6 | 53*
SMILES | Pf apPOL inh | mHTT CaM bind
Cc1ccc(C(=O)Nc2c3c(nn2C(C)(C)C)CSC3)cc1[N+](=O)[O-] | 4 | 29
O=C1CC(c2cccc(Cl)c2Cl)c2cc3c(cc2N1)CCC3 (stereo not given) | -6 | -4
CSc1ccccc1NC(=O)C(c1ccccc1)c1ccccc1 | -7 | -26
O=C(NCCc1csc(-c2ccccc2)n1)C1CCCN1C(=O)COc1ccccc1 (stereo not given) | -8 | 9
COc1cccc(NC(=O)N2CCc3c(nc4cc(-c5ccccc5Cl)[nH]n4c3=O)C2)c1 | 0 | 51*
CCn1cnc2ccc(-c3noc(-c4ccccc4)n3)cc21 | -19 | 28
CC1CC(OCC(O)CN2CCC(CN3C(=O)c4cccc5cccc(c45)C3=O)CC2)CC(C)(C)C1 (stereo not given) | 77* | 37
O=C(O)CCCC(=O)Nc1nc2nccc(-c3ccccc3)n2n1 | -2 | 82*
N#CC1=C(S)N[C@H](c2cccnc2)[C@@](C#N)(C(N)=S)[C@H]1c1cccnc1 | . | 31
CC(=O)N1CCN(CC(=O)N2N=C(c3ccccc3)CC2c2ccc(F)cc2)CC1 (stereo not given) | -2 | 30
Cc1c(Cl)cccc1N(CC(=O)Nc1ccc(F)c(Cl)c1)S(C)(=O)=O | -7 | 99*
Cc1ccc(S(=O)(=O)N=C2C=C(C(C)C)C(=O)C(C(C)C)=C2)cc1 | 1 | -4
Cn1cnnc1SCC(=O)Nc1ccc(Br)c2cccnc12 | -6 | 9
COc1ccc(CNc2ncnc(N)c2[N+](=O)[O-])cc1 | -6 | -1
Cn1nc(C(=O)N2CCCC2c2ccc(F)cc2)cc1C(F)(F)F (stereo not given) | -6 | -2
CN(CC#CC(C)(C)O)Cc1ccccc1 | -3 | -4
O=C(N=c1sccn1Cc1ccc(C(=O)N2CCCC2)cc1)c1ccccc1F | 58* | 7
O=C1C(Nc2cc(F)cc(F)c2)=C(N2CCOCC2)C(=O)c2ccccc21 | -8 | 19

Screens from PubChem.
